Laboratory results as given in the supplement of paper PMC12350171.
Where a name gives a salt, the structure may show the parent alone. Values without a mark were called inactive.

Experiments:
Conditions in all cases: 20 µM
[1] = tested on: Salmonella enterica typhimurium; assay: growth AUC normalised to DMSO control (fraction of control); higher = less growth inhibition, active = hit call of the paper
Method in brief: (§1)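 Pathogens were passaged twice under anaerobic conditions, then inoculated into pre-reduced mGAM plates at a starting OD578 of 0.01, with compound at 20 μM and 1% DMSO, and sealed with breathable membranes. For Haemophilus parainfluenzae, the medium was supplemented with hemin and NAD. OD578 was read every hour for 24 h in three biological replicates. Growth-curve AUC was calculated by the trapezoidal rule up to the exponential-to-stationary transition and normalised to DMSO controls on the same plate.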

[2] = tested on: Shigella flexneri; assay: as above
Method in brief: as §1

[3] = tested on: Vibrio cholerae; assay: as above
Method in brief: as §1

[4] = tested on: Yersinia pseudotuberculosis; assay: as above
Method in brief: as §1

[5] = tested on: P. vulgatus RND KO; assay: growth AUC normalised to DMSO control (median) (fraction of control); higher = less growth inhibition, active = hit call of the paper
Method in brief: (§2)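 Strains were passaged twice overnight without oxygen, then grown in mGAM in 96-well plates with each approved-drug library compound at 20 μM and 1% DMSO, starting at OD578 0.01. OD578 was read hourly for 24 h inside an anaerobic incubator. Curves were truncated at entry into stationary phase, and the trapezoidal-rule area under the curve was normalised to same-plate vehicle wells. The value is the median across three biological replicates.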

[6] = tested on: P. vulgatus WT; assay: as above
Method in brief: as §2

[7] = tested on: S. enterica typhimurium WT; assay: as above
Method in brief: as §2

[8] = tested on: S. enterica typhimurium tolC KO; assay: as above
Method in brief: as §2
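Wherever growth AUC normalised to DMSO control (median) is given: active when median AUC fell below 0.1.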

| SMILES | growth AUC normalised to DMSO control [1] | growth AUC normalised to DMSO control [2] | growth AUC normalised to DMSO control [3] | growth AUC normalised to DMSO control [4] | growth AUC normalised to DMSO control [5] | growth AUC normalised to DMSO control [6] | growth AUC normalised to DMSO control [7] | growth AUC normalised to DMSO control [8] |
| --- | --- | --- | --- | --- | --- | --- | --- | --- |
| COc1ccccc1OCC(O)CN1CCN(CC(=O)Nc2c(C)cccc2C)CC1 (centres undefined) [Ranolazine] | 1 | 1 | 1.01 | 1.01 | 0.994 | 1 | 0.998 | 0.998 |
| CC1CCc2c(N3CCC(O)CC3)c(F)cc3c(=O)c(C(=O)O)cn1c23 (centres undefined) [Nadifloxacin] | 0.00794 (active) | 0.0399 (active) | 0.0237 (active) | 0.0176 (active) | 0.0102 (active) | 0.00997 (active) | 0.0247 (active) | 0.00372 (active) |
| CN1CCCN=C1/C=C/c1cccc(O)c1 [Oxantel pamoate] | 1.01 | 1.02 | 1.05 | 1.02 | 1.01 | 0.992 | 1.01 | 1.01 |
| COc1c(O[C@@H]2O[C@H](CO)[C@@H](O)[C@H](O)[C@H]2O)cc2c(c1OC)-c1ccc(SC)c(=O)cc1[C@@H](NC(C)=O)CC2 [Thiocolchicoside] | 0.993 | 0.98 | 1 | 0.988 | 1.01 | 0.999 | 1 | 1 |
| CC(C)(O)c1ccccc1CC[C@@H](SCC1(CC(=O)O)CC1)c1cccc(/C=C/c2ccc3ccc(Cl)cc3n2)c1 [Montelukast] | 1.02 | 1.04 | 1.05 | 1.01 | 0.911 | 0.875 | 1 | 1 |
| CN(C)CCCN1c2ccccc2Sc2ccc(Cl)cc21 [Chlorpromazine hydrochloride] | 0.996 | 0.983 | 0.877 (active) | 0.985 | 0.924 | 0.903 | 1 | 0.962 |
| CC[C@H]1OC(=O)[C@H](C)[C@@H](O[C@H]2C[C@@](C)(OC)[C@@H](O)[C@H](C)O2)[C@H](C)[C@@H](O[C@@H]2O[C@H](C)C[C@H](N(C)C)[C@H]2O)[C@](C)(OC)C[C@@H](C)C(=O)[C@H](C)[C@@H](O)[C@]1(C)O [Clarithromycin] | 0.688 (active) | 0.508 (active) | 0.0231 (active) | 0.799 (active) | 0.0127 (active) | 0.0156 (active) | 0.744 | 0.00712 (active) |
| N=C(N)NCCN1CCCCCCC1 [Guanethidine sulfate] | 1.01 | 0.988 | 1.04 | 1.03 | 1.02 | 1.01 | 1.01 | 1.01 |
| CC[C@H]1OC(=O)[C@H](C)[C@@H](O[C@H]2C[C@@](C)(OC)[C@@H](O)[C@H](C)O2)[C@H](C)[C@@H](O[C@@H]2O[C@H](C)C[C@H](N(C)C)[C@H]2O)[C@](C)(O)C[C@@H](C)C(=O)[C@H](C)[C@@H](O)[C@]1(C)O [Erythromycin] | 0.74 (active) | 0.6 (active) | 0.0246 (active) | 0.767 (active) | 0.0145 (active) | 0.00909 (active) | 0.811 | 0.00339 (active) |
| CC(C)n1c(/C=C/C(O)CC(O)CC(=O)O)c(-c2ccc(F)cc2)c2ccccc21 (centres undefined) [Fluvastatin sodium salt] | 0.985 | 0.995 | 0.997 | 0.996 | 1 | 1 | 1 | 0.931 |
| COc1cccc2c1C(=O)c1c(O)c3c(c(O)c1C2=O)C[C@@](O)(C(C)=O)C[C@@H]3O[C@H]1C[C@H](N)[C@H](O)[C@H](C)O1 [Daunorubicin hydrochloride] | 0.998 | 0.959 | 1.04 | 0.978 | 0.865 | 0.95 | 0.999 | 0.00353 (active) |
| CCCCCCC[N+](CC)(CC)CCCCc1ccc(Cl)cc1 [Clofilium tosylate] | 1 | 0.99 | 1.02 | 1.02 | 0.973 | 0.859 | 1.01 | 0.541 |
| O=C(Cn1ccnc1[N+](=O)[O-])NCCO [Etanidazole] | 1.01 | 1.03 | 1.03 | 1.02 | 0.991 | 1.01 | 0.99 | 1.02 |
| CNCCC=C1c2ccccc2C=Cc2ccccc21 [Norcyclobenzaprine] | 0.983 | 0.935 | 0.888 | 0.996 | 0.943 | 0.926 | 0.994 | 0.968 |
| CN(C)CCOC(c1ccc(Cl)cc1)c1ccccn1 (centres undefined) [Carbinoxamine maleate salt] | 1.01 | 1.08 | 1.04 | 0.989 | 1.07 | 1.09 | 1 | 0.997 |
| CN(Cc1cc(Br)cc(Br)c1N)C1CCCCC1 [Bromhexine hydrochloride] | 0.998 | 1.01 | 0.714 (active) | 1.02 | 0.999 | 0.977 | 1 | 0.948 |
| O=C(Nc1ccccc1)OCC(CN1CCCCC1)OC(=O)Nc1ccccc1 (centres undefined) [Diperodon hydrochloride] | 1.01 | 1.03 | 0.999 | 1.01 | 0.998 | 1.01 | 0.997 | 0.986 |
| CC(C)COCC(CN(Cc1ccccc1)c1ccccc1)N1CCCC1 (centres undefined) [Bepridil hydrochloride] | 1 | 0.965 | 0.875 | 1.02 | 0.996 | 0.982 | 0.986 | 0.906 |
| CC(=O)[C@H]1CC[C@H]2[C@@H]3C[C@H](C)C4=CC(=O)CC[C@]4(C)[C@H]3[C@@H](O)C[C@]12C [Medrysone] | 0.994 | 0.962 | 0.974 | 0.991 | 0.997 | 1.02 | 1.01 | 0.976 |
| Clc1ccc(C(Cn2ccnc2)OCc2c(Cl)cccc2Cl)c(Cl)c1 (centres undefined) [Isoconazole] | 0.997 | 1.01 | 0.949 | 1.01 | 0.95 | 0.949 | 0.995 | 0.953 |
| COC(=O)Nc1nc2cc(C(=O)c3ccccc3)ccc2[nH]1 [Mebendazole] | 0.975 | 0.975 | 0.951 | 0.996 | 0.998 | 0.991 | 0.998 | 0.989 |
| Clc1ccc(CSC(Cn2ccnc2)c2ccc(Cl)cc2Cl)cc1 (centres undefined) [Sulconazole nitrate] | 1.04 | 1.06 | 1.05 | 1.02 | 1.06 | 1.08 | 0.997 | 0.911 |
| OC(c1cc(C(F)(F)F)nc2c(C(F)(F)F)cccc12)C1CCCCN1 (centres undefined) [Mefloquine hydrochloride] | 0.997 | 0.975 | 1 | 0.99 | 0.719 | 0.777 | 0.998 | 0.948 |
| CO/N=C(\C(=O)N[C@@H]1C(=O)N2C(C(=O)O)=C(C[N+]3(C)CCCC3)CS[C@H]12)c1csc(N)n1 [Cefepime hydrochloride] | 0.00376 (active) | 0.0351 (active) | 0.178 (active) | 0.049 (active) | 0.0104 (active) | 0.0103 (active) | 0.00386 (active) | 0.00189 (active) |
| C=CC(N)CCC(=O)O (centres undefined) [Vigabatrin hydrochloride] | 1.02 | 1.02 | 1.01 | 0.997 | 1.01 | 1.06 | 1.03 | 0.992 |
| C=C1c2cccc(O)c2C(O)=C2C(=O)[C@]3(O)C(O)=C(C(N)=O)C(=O)[C@@H](N(C)C)[C@@H]3[C@@H](O)[C@H]12 [Methacycline hydrochloride] | 0.00318 (active) | 0.0126 (active) | 0.0374 (active) | 0.0389 (active) | 0.0122 (active) | 0.00531 (active) | 0.000703 (active) | 0.00224 (active) |
| OCCN1CCN(CCCN2c3ccccc3C=Cc3ccccc32)CC1 [Opipramol dihydrochloride] | 0.981 | 0.962 | 0.961 | 0.996 | 1.01 | 1.01 | 1 | 0.968 |
| CCCc1nc(C)c2c(=O)nc(-c3cc(S(=O)(=O)N4CCN(CC)CC4)ccc3OCC)[nH]n12 [Vardenafil] | 1.01 | 1 | 1.01 | 1.01 | 1.01 | 1.01 | 0.983 | 0.984 |
